This is part of a sample that, as a whole, favours compounds with a hit. Of some 83,000 tested, about 20% had one in any assay.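 The endpoint reported here, percent growth, reads 100 for growth as untreated, 0 for no net growth and -100 for all cells dead.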 A number with no mark means an inactive call. Active and inactive are the calls of the source. Rule for the calls: active = growth percent below 10; inactive = the rest.

Test systems include NCI-H23 lung; NCI-H226 lung; NCI-H322M lung; HOP-62 NSCLC; NCI-H460 lung; HOP-92 NSCLC; NCI-H522 lung; A549/ATCC NSCLC; 786-0 renal; COLO 205 colon; DU-145 prostate; K-562 leukemia; MALME-3M melanoma; MDA-MB-231 breast; RXF 393 renal; SF-268 CNS; SF-295 CNS; SF-539 CNS; UACC-257 melanoma; M14 melanoma.
Holding throughout (experiment): NCI-60 one-dose screen, 48 h (100 = growth as untreated, 0 = no growth, -100 = all killed)
What all share (details): 10 µM unless noted

For the compound `CCCCN(CC)CC(CC)Nc1cc(OC)cc2cccnc12` (stereo not given), the growth is 113% with NCI-H23 lung; 107% in the assay with NCI-H226 lung; 110% in the assay on NCI-H322M lung; 110% in the assay with HOP-62 NSCLC; 110% in the assay with NCI-H460 lung; 89.4% in the assay with HOP-92 NSCLC. Also, the growth in the assay on NCI-H522 lung was 118%; with A549/ATCC NSCLC it was 96.3%; in the assay with 786-0 renal, 107%; in the assay with COLO 205 colon, 119%; with DU-145 prostate, 110%; in the assay on K-562 leukemia, 114%. Further, the growth was 110% with MALME-3M melanoma; 115% in the assay with MDA-MB-231 breast; 122% with RXF 393 renal; 104% with SF-268 CNS; 109% with SF-295 CNS; 102% in the assay with SF-539 CNS. The growth in the assay on UACC-257 melanoma is 92.9%; in the assay with M14 melanoma, 109%.

Turning to `CC(C)OC(=O)Nc1cc(F)ccc1F`, the growth is 92.9% in the assay on NCI-H23 lung; 90.9% in the assay on NCI-H226 lung; 90.8% with NCI-H322M lung; 101% with HOP-62 NSCLC; 106% with NCI-H460 lung; 99.6% in the assay with HOP-92 NSCLC. Moreover, the growth with NCI-H522 lung is 99.8%; in the assay with A549/ATCC NSCLC, 99.7%; with 786-0 renal it was 103%; in the assay on COLO 205 colon it was 105%; in the assay on DU-145 prostate it was 110%; in the assay with K-562 leukemia, 97.4%. The growth is 92.7% in the assay on MALME-3M melanoma; 97% with MDA-MB-231 breast; 106% with RXF 393 renal; 103% in the assay on SF-268 CNS; 97.5% with SF-295 CNS; 92.1% in the assay on SF-539 CNS. In addition, the results for the growth in the assay with UACC-257 melanoma and with M14 melanoma were 96.9% and 96.6%, respectively.

As to `Fc1ccc(NC(=S)c2ccccc2)cc1`, the growth with NCI-H23 lung was 104%; with NCI-H226 lung, 99.1%; in the assay with NCI-H322M lung, 106%; in the assay on HOP-62 NSCLC, 113%; in the assay with NCI-H460 lung it was 107%; in the assay with HOP-92 NSCLC, 86.5%. Besides, the growth with NCI-H522 lung was 96.3%; in the assay with A549/ATCC NSCLC it was 98.8%; in the assay on 786-0 renal, 99.5%; in the assay on COLO 205 colon it was 113%; in the assay on DU-145 prostate it was 106%; in the assay on K-562 leukemia it was 105%. In addition, the growth in the assay on MALME-3M melanoma is 96.2%; in the assay with MDA-MB-231 breast it was 102%; in the assay on RXF 393 renal it was 109%; with SF-268 CNS, 99%; in the assay on SF-295 CNS, 95.8%; in the assay on SF-539 CNS, 97.6%. Also, the growth with UACC-257 melanoma is 98.9%; with M14 melanoma, 100%.

For the compound `COC(=O)[C@H](CC(C)C)NC(=O)NC(=O)NC(=O)CI`, the growth was 73.5% in the assay with NCI-H23 lung; 98.5% with NCI-H226 lung; 98.2% in the assay on NCI-H322M lung; 92.8% in the assay with HOP-62 NSCLC; 85.9% with NCI-H460 lung; -60.6% (active) in the assay with HOP-92 NSCLC. Moreover, the growth is -79.2% (active) in the assay with NCI-H522 lung; 98.2% in the assay with A549/ATCC NSCLC; -73.5% (active) with 786-0 renal; -31.4% (active) in the assay on COLO 205 colon; 109% in the assay with DU-145 prostate; 2.16% (active) in the assay with K-562 leukemia. The growth with MALME-3M melanoma is -57% (active); in the assay with MDA-MB-231 breast it was 33.4%; in the assay on RXF 393 renal it was 64.1%; with SF-268 CNS, 85%; in the assay on SF-295 CNS, 88.8%; in the assay on SF-539 CNS, 77.2%. In addition, the growth in the assay on UACC-257 melanoma was 98.2%; with M14 melanoma, 63.5%.

With `CC(=O)Nc1ccc(C=Nc2ccc3ccccc3c2)cc1`, the growth with NCI-H23 lung is 105%; in the assay on NCI-H226 lung, 100%; in the assay on NCI-H322M lung it was 111%; with HOP-62 NSCLC it was 114%; in the assay on NCI-H460 lung, 111%; in the assay with HOP-92 NSCLC, 81.6%. Moreover, the growth is 13.5% in the assay with NCI-H522 lung; 106% with A549/ATCC NSCLC; 106% in the assay with 786-0 renal; 115% in the assay on COLO 205 colon; 112% in the assay with DU-145 prostate; 105% in the assay with K-562 leukemia. Also, the growth in the assay with MALME-3M melanoma was 111%; in the assay on MDA-MB-231 breast it was 109%; in the assay on RXF 393 renal it was 108%; with SF-268 CNS, 105%; in the assay with SF-295 CNS, 119%; with SF-539 CNS, 107%. In addition, the figures for the growth with UACC-257 melanoma and in the assay on M14 melanoma were 103% and 97%, respectively.

As for `Ic1ccc2[nH]cc(SSc3c[nH]c4ccc(I)cc34)c2c1`, the growth in the assay on NCI-H23 lung was 17.9%; with NCI-H226 lung, 24.9%; with NCI-H322M lung, 57.8%; with HOP-62 NSCLC, 30.4%; with NCI-H460 lung it was -11.5% (active); in the assay with HOP-92 NSCLC, -6.72% (active). Also, the growth was -48% (active) in the assay with NCI-H522 lung; 21.8% with A549/ATCC NSCLC; 41.6% in the assay on 786-0 renal; -37.1% (active) in the assay on COLO 205 colon; 72.5% with DU-145 prostate; 9.29% (active) with K-562 leukemia. Further, the growth in the assay with MALME-3M melanoma is 73.2%; in the assay on MDA-MB-231 breast, 7.64% (active); with RXF 393 renal, 46.4%; in the assay with SF-268 CNS it was -18.1% (active); with SF-295 CNS, -19.1% (active); in the assay on SF-539 CNS, 21.3%. For the same compound, the growth with UACC-257 melanoma was 34.6%; in the assay with M14 melanoma, 27.6%.

Consider `NC1=NC(=O)NC1(c1ccccc1)c1ccccc1`, for which the growth in the assay on NCI-H23 lung was 91.9%; with NCI-H226 lung it was 99%; in the assay with NCI-H322M lung, 99.2%; with HOP-62 NSCLC, 95.6%; in the assay with NCI-H460 lung it was 108%; with HOP-92 NSCLC, 85.3%. In addition, the growth with NCI-H522 lung was 95.1%; in the assay on A549/ATCC NSCLC it was 93.3%; in the assay with 786-0 renal, 135%; with COLO 205 colon, 103%; with DU-145 prostate it was 99.5%; in the assay on K-562 leukemia it was 89.5%. In addition, the growth in the assay with MALME-3M melanoma is 93.3%; with MDA-MB-231 breast, 94%; in the assay on RXF 393 renal, 102%; in the assay on SF-268 CNS, 103%; with SF-295 CNS, 117%; in the assay on SF-539 CNS it was 104%. For the same compound, the growth with UACC-257 melanoma is 103%; in the assay with M14 melanoma, 98.6%.

As for `CCCc1cc2cc(-n3nc(C)c4c3CC(C)(C)CC4=O)cc(NC3CCSCC3)c2c(=O)[nH]1`, the growth in the assay on NCI-H23 lung was 36.8%; in the assay with NCI-H226 lung, 90.2%; in the assay with NCI-H322M lung, 63.4%; in the assay with HOP-62 NSCLC, 45.9%; with NCI-H460 lung it was 66.5%; in the assay on HOP-92 NSCLC, 93.2%. For the same compound, the growth was 47.7% in the assay with NCI-H522 lung; 49.1% with A549/ATCC NSCLC; 66.8% with 786-0 renal; 41.9% in the assay on COLO 205 colon; 42.9% with DU-145 prostate; 19% in the assay with K-562 leukemia. The growth in the assay with MALME-3M melanoma was 64.6%; in the assay on MDA-MB-231 breast, 55.6%; with RXF 393 renal it was 33.7%; in the assay on SF-268 CNS, 81.2%; in the assay with SF-295 CNS, 62.2%; in the assay on SF-539 CNS it was 75.4%. The values for the growth in the assay with UACC-257 melanoma and in the assay on M14 melanoma were 84.6% and 56.6%, respectively.

The values above are taken from PubChem BioAssay (NCI).
